# Results as given in PMC5540273 (PLoS ONE, 2017).
# Test system: MAP4K3
# Conditions: concentration: 1 μM, replicates: in singlicate; n = 1
# 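Also: KINOMEscan kinase panel screen.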
row,Structure (SMILES),%Inh [%]
1,CNc1nccc(-c2c(-c3ccc(F)cc3)ncn2C2CCN(C)CC2)n1 [SB-222903],0
2,CCn1c(-c2ccncc2)nc2cnccc21 [SB-735216],0
3,Clc1cc(Nc2ncnc3cc[nH]c23)ccc1OCc1ccccn1,0
4,CN1CCC(n2cnc(-c3ccc(F)cc3)c2-c2ccnc(NC3CCNCC3)n2)CC1 [SB-229482],0
5,Fc1ccc(-c2ncn(CCCNCc3ccccc3)c2-c2ccncc2)cc1,0
6,Cc1ccc(NC(=O)c2cccc(C#N)c2)cc1-c1ccc(C(=O)Nc2ccncc2)cc1 [GSK1398463],11
7,O=C(c1ccc(-c2cc(-c3c[nH]nc3-c3ccccn3)ccn2)cc1)N1CCCC1 [GW792479],0
8,Cl.c1ccc(Cn2ccc3cc(Nc4ncnc5ccccc45)ccc32)cc1 [GW275568],1
9,CS(=O)(=O)CCNCc1ccc(-c2ccc3ncnc(Nc4ccc(OCc5ccccc5)c(Cl)c4)c3c2)o1.Cl [GW574783],1
10,CCC(CC)(CC)n1cnc2c(N)ncnc21 [SKF-97620],0
11,CC(C)(C)OC(=O)NC1CCCN(c2cc(-c3ccc4c(N)n[nH]c4c3)nc(N)n2)C1 (stereo not drawn) [GSK2286096],3
12,O=C(Nc1ccccc1F)NC1CCN(c2ccnc(Nc3ccc(F)cc3)n2)C1 (stereo not drawn) [GSK1379722],0
13,Cl.c1ccc(Cn2ncc3cc(Nc4ncnc5ccccc45)ccc32)cc1 [GW273749],0
14,CC(=O)Nc1n[nH]c2ncc(-c3ccccc3)cc12 [SB-548492],0
15,Cc1cc(N2CCC(NS(=O)(=O)c3ccc(F)cc3)CC2)nc(Nc2cccc(C#N)c2)n1.O=C(O)C(F)(F)F [GSK1653537],0
16,N#Cc1ccc(Oc2ccc(Nc3ncnc4cc[nH]c34)cc2Cl)cc1,24
17,CCc1nc(-c2cccc(N(C)S(=O)(=O)c3ccccc3)c2)c(-c2ccnc(Nc3ccc(N4CCN(C(C)=O)CC4)nc3)n2)s1 [GSK1645895],0
18,CNc1nccc(-c2c(-c3ccc(F)cc3)ncn2CCCN2CCOCC2)n1 [SB-222516],0

row,Structure (SMILES),%Inh [%]
1,Cc1ccc(C)c(NC(=O)NCCNc2ccnc(Nc3ccc(F)cc3)n2)c1 [GSK1379878],0
2,Cc1cccc(-c2nc(Nc3ccc4[nH]nnc4c3)c3ccccc3n2)n1 [GW867587],0
3,COc1ccc(Nc2nccc(N3CCC(NC(=O)c4cccc(NC(C)=O)c4)C3)n2)cc1 (stereo not drawn) [GSK1379732],0
4,CSc1ccc(NC2=C(c3ccccc3Cl)C(=O)NC2=O)cc1 [SB-342411],10
5,C[C@@H]1CCN(C(=O)CO)C[C@@H]1N(C)c1ncnc2[nH]ccc12,0
6,CSc1nn2c(=O)cc(N3CCOCC3)nc2n1Cc1cccc(Cl)c1Cl [GSK2347225],42
7,COc1ccc(-c2oc3ncnc(N)c3c2-c2ccc(OC)cc2)cc1 [SB-589132],0
8,COc1ccc(NC(=O)c2ccc(-c3cc(-c4nnc(C)o4)ccc3C)cc2)cc1 [GW595885],0
9,COC(=O)c1c(-c2ccccc2)c2cc(Cl)ccc2c(=O)n1Cc1ccc(S(C)(=O)=O)cc1,13
10,CS(=O)(=O)CCNCc1nc(-c2ccc3ncnc(Nc4ccc(OCc5cccc(F)c5)c(Cl)c4)c3c2)cs1.Cl [GW583340],0
11,Cc1ccc(O)cc1Nc1cc(C(F)(F)F)nc2ccc(-c3ccncc3)cc12 [GW630823],0
12,Nc1nc(-c2ccc3c(N)n[nH]c3c2)cc(N2CCC[C@@H](C(=O)Nc3ccccc3)C2)n1.O=C(O)C(F)(F)F.O=C(O)C(F)(F)F [GSK2288359],0
13,CN1c2ccc(-c3ccc(C(=O)NCCO)cc3)cc2-c2[nH]ncc2S1(=O)=O,11
14,Oc1ccc2ncnc(Nc3ccc(OCc4ccccc4)cc3)c2c1 [GI262866],11
15,Nc1nc(-c2ccccn2)c(-c2ccnc3ccccc23)s1 [GW548057],0
16,FC(F)(F)c1ccc(-c2cc(-c3c[nH]nc3-c3ccccn3)ccn2)cc1 [GW599550],0
17,Cn1cc(-c2ccc3c(c2)CCN3C(=O)Cc2cccc(C(F)(F)F)c2)c2c(N)ncnc21 [GSK2606414],0
18,NC(=O)c1sc(-n2cnc3ccccc32)cc1OCc1ccccc1F [GSK1024306],0

# Test system: MAP4K4
# Conditions: concentration: 1 μM, replicates: in singlicate; n = 1
row,Structure (SMILES),%Inh [%]
1,CNc1nccc(-c2c(-c3ccc(F)cc3)ncn2C2CCN(C)CC2)n1 [SB-222903],0
2,CCn1c(-c2ccncc2)nc2cnccc21 [SB-735216],1
3,Clc1cc(Nc2ncnc3cc[nH]c23)ccc1OCc1ccccn1,4
4,CN1CCC(n2cnc(-c3ccc(F)cc3)c2-c2ccnc(NC3CCNCC3)n2)CC1 [SB-229482],0
5,Fc1ccc(-c2ncn(CCCNCc3ccccc3)c2-c2ccncc2)cc1,0
6,Cc1ccc(NC(=O)c2cccc(C#N)c2)cc1-c1ccc(C(=O)Nc2ccncc2)cc1 [GSK1398463],4
7,O=C(c1ccc(-c2cc(-c3c[nH]nc3-c3ccccn3)ccn2)cc1)N1CCCC1 [GW792479],5
8,Cl.c1ccc(Cn2ccc3cc(Nc4ncnc5ccccc45)ccc32)cc1 [GW275568],4
9,CS(=O)(=O)CCNCc1ccc(-c2ccc3ncnc(Nc4ccc(OCc5ccccc5)c(Cl)c4)c3c2)o1.Cl [GW574783],0
10,CCC(CC)(CC)n1cnc2c(N)ncnc21 [SKF-97620],0
11,CC(C)(C)OC(=O)NC1CCCN(c2cc(-c3ccc4c(N)n[nH]c4c3)nc(N)n2)C1 (stereo not drawn) [GSK2286096],0
12,O=C(Nc1ccccc1F)NC1CCN(c2ccnc(Nc3ccc(F)cc3)n2)C1 (stereo not drawn) [GSK1379722],0
13,Cl.c1ccc(Cn2ncc3cc(Nc4ncnc5ccccc45)ccc32)cc1 [GW273749],0
14,CC(=O)Nc1n[nH]c2ncc(-c3ccccc3)cc12 [SB-548492],0
15,Cc1cc(N2CCC(NS(=O)(=O)c3ccc(F)cc3)CC2)nc(Nc2cccc(C#N)c2)n1.O=C(O)C(F)(F)F [GSK1653537],5
16,N#Cc1ccc(Oc2ccc(Nc3ncnc4cc[nH]c34)cc2Cl)cc1,37
17,CCc1nc(-c2cccc(N(C)S(=O)(=O)c3ccccc3)c2)c(-c2ccnc(Nc3ccc(N4CCN(C(C)=O)CC4)nc3)n2)s1 [GSK1645895],0
18,CNc1nccc(-c2c(-c3ccc(F)cc3)ncn2CCCN2CCOCC2)n1 [SB-222516],0

row,Structure (SMILES),%Inh [%]
1,Cc1ccc(C)c(NC(=O)NCCNc2ccnc(Nc3ccc(F)cc3)n2)c1 [GSK1379878],0
2,Cc1cccc(-c2nc(Nc3ccc4[nH]nnc4c3)c3ccccc3n2)n1 [GW867587],0
3,COc1ccc(Nc2nccc(N3CCC(NC(=O)c4cccc(NC(C)=O)c4)C3)n2)cc1 (stereo not drawn) [GSK1379732],0
4,CSc1ccc(NC2=C(c3ccccc3Cl)C(=O)NC2=O)cc1 [SB-342411],2
5,C[C@@H]1CCN(C(=O)CO)C[C@@H]1N(C)c1ncnc2[nH]ccc12,0
6,CSc1nn2c(=O)cc(N3CCOCC3)nc2n1Cc1cccc(Cl)c1Cl [GSK2347225],22
7,COc1ccc(-c2oc3ncnc(N)c3c2-c2ccc(OC)cc2)cc1 [SB-589132],0
8,COc1ccc(NC(=O)c2ccc(-c3cc(-c4nnc(C)o4)ccc3C)cc2)cc1 [GW595885],4
9,COC(=O)c1c(-c2ccccc2)c2cc(Cl)ccc2c(=O)n1Cc1ccc(S(C)(=O)=O)cc1,0
10,CS(=O)(=O)CCNCc1nc(-c2ccc3ncnc(Nc4ccc(OCc5cccc(F)c5)c(Cl)c4)c3c2)cs1.Cl [GW583340],0
11,Cc1ccc(O)cc1Nc1cc(C(F)(F)F)nc2ccc(-c3ccncc3)cc12 [GW630823],0
12,Nc1nc(-c2ccc3c(N)n[nH]c3c2)cc(N2CCC[C@@H](C(=O)Nc3ccccc3)C2)n1.O=C(O)C(F)(F)F.O=C(O)C(F)(F)F [GSK2288359],5
13,CN1c2ccc(-c3ccc(C(=O)NCCO)cc3)cc2-c2[nH]ncc2S1(=O)=O,27
14,Oc1ccc2ncnc(Nc3ccc(OCc4ccccc4)cc3)c2c1 [GI262866],4
15,Nc1nc(-c2ccccn2)c(-c2ccnc3ccccc23)s1 [GW548057],4
16,FC(F)(F)c1ccc(-c2cc(-c3c[nH]nc3-c3ccccn3)ccn2)cc1 [GW599550],60
17,Cn1cc(-c2ccc3c(c2)CCN3C(=O)Cc2cccc(C(F)(F)F)c2)c2c(N)ncnc21 [GSK2606414],10
18,NC(=O)c1sc(-n2cnc3ccccc32)cc1OCc1ccccc1F [GSK1024306],8
